Measurements as given in PubChem BioAssay AID687022 (Broad Institute, 2013).
The campaign covered roughly 1,000 compounds. About 360 (36%) were called active. The list is a sample of the results. Unmarked numbers belong to inactive results.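 The calls were made as follows: active = Fitted curve of melting temperature shift crosses the 1.0 threshold at or below the sample's highest valid tested concentration; inconclusive = Flat fit with activity 30 to 70, or invalid fit; inactive = Opposite direction, flat within 30, or no crossing.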

molecular target: Fibroblast growth factor 22 (Homo sapiens) (UniProt Q9HCT0); experiment: binders of human FGF22 protein, dose response, FGF22 synaptogenesis inhibitor project, biophysical, thermal shift, cherry-pick (AID 687022); settings: recombinant FGF22 thermal shift, SYPRO orange melting; series mostly up to 38 µM; Tm shift activity: at the top concentration; also: reference of the scale not given here
Sequence (Q9HCT0 whole entry, looked up): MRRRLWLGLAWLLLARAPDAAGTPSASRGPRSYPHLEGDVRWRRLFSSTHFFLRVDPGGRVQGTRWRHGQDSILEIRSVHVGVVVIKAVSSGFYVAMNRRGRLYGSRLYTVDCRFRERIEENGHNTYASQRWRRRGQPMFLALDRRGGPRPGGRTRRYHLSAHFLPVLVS

SMILES | Tm shift activity
CN(C)CC(=O)Nc1ccc2c(c1)[C@@H]1C[C@H](CC(=O)N(C)C)O[C@@H](CO)[C@@H]1O2 | 0.094%
O=C1COc2ccc(S(=O)(=O)N3CCCC3)cc2N1 | -0.074%
C[C@H]1CN([C@@H](C)CO)C(=O)c2cc(NS(=O)(=O)c3cn(C)cn3)ccc2O[C@H]1CN(C)Cc1ccccc1 | -0.139%
OC[C@H]1[C@@H](c2ccc(-c3cccnc3)cc2)[C@@H]2CN(Cc3ccccn3)CCCCN12 | -0.15%
O=C(C[C@H]1CC[C@H]2[C@@H](COC[C@@H](O)CN2C(=O)C2CC2)O1)NCc1ccncc1 | -0.062% [at 42 µM]
Cc1nn(C)cc1NC(=O)C[C@H]1CC[C@@H]2[C@@H](COc3ccc(NC(=O)NC(C)C)cc3C(=O)N2C)O1 | -0.291%
COc1cccc(NC(=O)N[C@H]2C=C[C@@H](CC(=O)N3CCN(C)CC3)O[C@H]2CO)c1 | 0.241% [at 42 µM]
O=C1C=CCCN1S(=O)(=O)/C=C/c1ccccc1 | 0.169%
CCOc1ccc(C(=O)CCC(=O)Nc2ccc(C)cn2)cc1 | 0.045%
CCC(CC)CN1CCC(CN2C(=O)C(=O)NC[C@@H]2CC(C)C)CC1 | 0.023%
O=C(C[C@H]1C[C@@H]2c3cc(NC(=O)NC4CCCC4)ccc3O[C@@H]2[C@H](CO)O1)NC1CCCC1 | -0.22%
Nc1nccc(-c2ccc(-n3cccc3)cc2)n1 | -0.117%
CO[C@H]1CN(C)C(=O)c2ccc(NS(=O)(=O)c3ccc(Cl)cc3)cc2OC[C@@H](C)N(C(=O)NC(C)C)C[C@H]1C | -0.141% [at 42 µM]
COCCNC(=O)CCc1nnc2ccc(N3CCC(C)CC3)nn12 | -0.14%
CC(C)(C)NC(=O)N1CCC(CO)(Cc2ccccc2Cl)CC1 | -0.024%
CC(=O)N1[C@H](CO)[C@H](c2ccccc2)[C@H]1CN(C(=O)c1cccc(F)c1)C(C)C | -0.225%
Cc1noc(C)c1S(=O)(=O)Nc1ccc2c(c1)CC(=O)N([C@@H](C)CO)C[C@@H](C)[C@@H](CN(C)Cc1ccc(Cl)c(Cl)c1)O2 | -1.12% [at 42 µM]
CCCNC(=O)N1[C@@H]2CN(C(=O)c3ccccc3)c3ccccc3[C@@H]2[C@@H]1CO | 0.376% [at 42 µM]
O=C(O)C1CSC(c2ccc3c(c2)OCO3)N1 (stereo not drawn) | 0.16%
OC[C@@H]1[C@H](c2ccc(Br)cc2)[C@@H]2CN(Cc3cncnc3)CCCCN12 | -0.264% [at 42 µM]
CO[C@H]1CN(C)C(=O)c2cc(NC(=O)CC(F)(F)F)ccc2OC[C@@H](C)N(C(C)=O)C[C@H]1C | -0.187% [at 42 µM]
CNC[C@H]1Oc2ccc(NC(=O)Nc3ccc(OC)cc3)cc2C(=O)N([C@H](C)CO)C[C@@H]1C | -0.083% [at 42 µM]
CNC[C@@H]1Oc2c(NS(=O)(=O)c3ccc(OC)cc3)cccc2C(=O)N([C@@H](C)CO)C[C@@H]1C | -0.136%
COc1ccc(S(=O)(=O)N(C)C[C@@H]2Oc3c(NC(=O)c4cc(C)nn4C)cccc3C(=O)N([C@H](C)CO)C[C@H]2C)cc1 | -0.141% [at 42 µM]
COc1ccc(S(=O)(=O)N/N=c2\oc3c(OC)cccc3cc2S(=O)(=O)c2ccc(C)cc2)cc1OC | 0.599%
O=C(N[C@H]1CC[C@@H](CCNS(=O)(=O)c2ccc(F)cc2)O[C@H]1CO)C1CCCC1 | -0.05% [at 42 µM]
CN1C(=O)c2cc(NC(=O)Cc3ccccc3)ccc2OC[C@@H]2O[C@H](CC(=O)O)CC[C@H]21 | -0.126%
CO[C@@H]1CN(C)C(=O)c2cc(NC(=O)NC(C)C)ccc2OC[C@@H](C)N(C)C[C@@H]1C | -0.329%
